APOBEC3G inh: APOBEC3G DNA deaminase inhibitors, primary screen, biochemical, fluorescence, single-stranded DNA substrate, uHTS. DNA dC->dU-editing enzyme APOBEC-3G (Homo sapiens), Q9HC16. inhibition, % at 20 µM. 330,000 tested, 0.28% active. recombinant A3G, ssDNA deamination FAM/TAMRA fluorescence;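 active means inhibition of at least 40% at 20 µM, with no more than 30% in the related APOBEC3A deaminase screen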;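 further: plate controls were DMSO wells with A3G for no effect and wells lacking A3G enzyme for full effect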
PABP FP inh: PABP poly(A) RNA binding inhibitors, primary screen, biochemical, fluorescence polarization, uHTS. Polyadenylate-binding protein 1 (Homo sapiens), P11940. calls only at 35 µM. 290,000 tested, 1% active. AID 2014, 2009;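 further: calls also rest on retests at 20 µM and on dose response follow-up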
eIF4H FP inh: human eIF4H binding inhibitors, primary screen, translation initiation inhibitor project, biochemical, uHTS, fluorescence polarization. Eukaryotic translation initiation factor 4H (Homo sapiens), Q15056. eIF4H fluorescence polarization binding assay. inhibition, % at 35 µM. 290,000 tested, 0.94% active. AID 2012, 2009;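 further: calls also rest on retests at 20 µM and on dose response follow-up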
MLLE-PAM2 inh: inhibitors of PABP1 MLLE–PAM2 peptide binding, primary screen, biochemical, fluorescence polarization, FITC-PAM2, GST-MLLE; Polyadenylate-binding protein 1 (Homo sapiens), P11940; inhibition, % at 20 µM; 360,000 tested, 0.36% active; AID 588489, 2011; in the data active means inhibition above about 35%, passing the limit was not always enough;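 further: plate controls were DMSO wells with GST-MLLE for no effect and wells lacking GST-MLLE protein for full effect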
APOBEC3A inh: APOBEC3A ssDNA deaminase inhibitors, primary screen, selectivity assay for APOBEC3G inhibitor project, biochemical, FAM/TAMRA oligo cleavage fluorescence; 330,000 tested, 0.41% active; inhibition, % at 20 µM; DNA dC->dU-editing enzyme APOBEC-3A (Homo sapiens), P31941; AID 493011, 2011; recombinant A3A, FAM/TAMRA ssDNA deamination fluorescence;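 active means at least 40% inhibition at 20 µM here, with at most 30% in a related deaminase screen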;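 further: plate controls were A3A with DMSO for no effect and wells lacking A3A enzyme for full effect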
Target sequence (P31941 whole entry, looked up): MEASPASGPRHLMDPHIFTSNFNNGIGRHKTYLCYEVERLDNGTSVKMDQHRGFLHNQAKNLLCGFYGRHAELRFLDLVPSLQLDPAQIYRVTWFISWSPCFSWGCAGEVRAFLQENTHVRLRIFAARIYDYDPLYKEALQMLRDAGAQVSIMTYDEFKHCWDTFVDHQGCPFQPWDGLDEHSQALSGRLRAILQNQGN
PHOSPHO1 block: PubChem AID 1565; inhibition, % at 13.3 µM; Phosphoethanolamine/phosphocholine phosphatase (Homo sapiens), Q8TCT1; 290,000 tested, 1.1% active; recombinant PHOSPHO1, absorbance phosphatase assay; in the data active means inhibition above about 60%
* = called active by the depositor. Shown are actives, neighbours in structure and some others; about 2.6% of the full set was active somewhere. Unless noted, how the calls were made is not given here.

Results for CCCOc1ccc(-c2nc(=S)[nH][nH]2)cc1 ?
APOBEC3G inh: -1; PABP FP inh: inactive; eIF4H FP inh: 2; MLLE-PAM2 inh: 27; APOBEC3A inh: -4; PHOSPHO1 block: 95*

What do the screens show for `CN(C)c1ccc(/C=C/CNC[C@H]2O[C@@H](n3ccc(N)nc3=O)[C@H](O)[C@@H]2O)cc1`?
MLLE-PAM2 inh: -21

What do the screens show for `COc1cc(CCC(=O)Nc2ccc(S(=O)(=O)NC3=NCCCCC3)cc2)cc(OC)c1OC`?
APOBEC3G inh: -3; PABP FP inh: inactive; eIF4H FP inh: active; MLLE-PAM2 inh: -80; APOBEC3A inh: 22; PHOSPHO1 block: 4

Results for CCCCN1C(=O)C(=O)N(CC(=O)N2N=C3/C(=C/c4ccco4)CCCC3C2c2ccco2)C1=O (stereo unspecified) ?
APOBEC3G inh: -3; PABP FP inh: inactive; eIF4H FP inh: 19; MLLE-PAM2 inh: 2; APOBEC3A inh: 3; PHOSPHO1 block: 62*

What do the screens show for `CCc1ccc(C(=O)NNC(=O)CCc2nc3ccccc3c(=O)[nH]2)cc1`?
APOBEC3G inh: -10; MLLE-PAM2 inh: -12; APOBEC3A inh: -2

What do the screens show for `N/C(Cn1cncn1)=N\NC(=O)C(=O)Nc1ccc(Cl)cc1Cl`?
APOBEC3G inh: -4; PABP FP inh: inactive; eIF4H FP inh: -7; MLLE-PAM2 inh: 8; APOBEC3A inh: -1; PHOSPHO1 block: 60*

What do the screens show for `CC1=C(C(=O)Nc2ccccc2C)C(c2cccs2)NC(=S)N1` (stereo unspecified)?
APOBEC3G inh: -3; PABP FP inh: inactive; eIF4H FP inh: -6; MLLE-PAM2 inh: -127; APOBEC3A inh: 0; PHOSPHO1 block: -4

Results for COC(=O)C1=C(C)N(c2ccc(OC)cc2)C(=O)/C1=C\c1cccs1 ?
APOBEC3G inh: -4; PABP FP inh: active; eIF4H FP inh: active; MLLE-PAM2 inh: -9; APOBEC3A inh: 3; PHOSPHO1 block: -3

Results for Cc1c(-n2c(O)c(C3=c4ccccc4=NC3=O)sc2=O)c(=O)n(-c2ccccc2)n1C ?
APOBEC3G inh: -6; PABP FP inh: inactive; eIF4H FP inh: -8; MLLE-PAM2 inh: 47*; APOBEC3A inh: -2; PHOSPHO1 block: 10

Results for COc1ccc(NC(=O)CSc2nnc(CCC(=O)O)c(=O)n2N)cc1 ?
APOBEC3G inh: 1; PABP FP inh: inactive; eIF4H FP inh: 6; MLLE-PAM2 inh: 46*; APOBEC3A inh: 5; PHOSPHO1 block: 32

Results for COc1ccc(/C=N/Nc2ccccn2)c(OC)c1OC ?
APOBEC3G inh: -2; PABP FP inh: active; eIF4H FP inh: 1.9*; MLLE-PAM2 inh: 2; APOBEC3A inh: 0; PHOSPHO1 block: 19

How did Cc1ccc(N2C(=O)CC(Sc3ccccc3C(=O)O)C2=O)cc1C (stereo unspecified) do in these assays?
APOBEC3G inh: -6; PABP FP inh: inactive; eIF4H FP inh: 6; MLLE-PAM2 inh: 36; APOBEC3A inh: -3; PHOSPHO1 block: 34

What do the screens show for `CC(C)n1c(SCC(=O)Nc2ccc(N3CCOCC3)cc2)nnc1-c1ccco1`?
APOBEC3G inh: 1; PABP FP inh: inactive; eIF4H FP inh: 11; MLLE-PAM2 inh: 2; APOBEC3A inh: 0; PHOSPHO1 block: 10

What do the screens show for `CC(C)CC(=O)Nc1cccc(C(C)O)c1` (stereo unspecified)?
APOBEC3G inh: -8; PABP FP inh: active; eIF4H FP inh: active; APOBEC3A inh: -2; PHOSPHO1 block: 0

How did NC(=O)C1CCN(C2=C(Cl)C(=O)c3ccccc3C2=O)CC1 do in these assays?
APOBEC3G inh: 10; PABP FP inh: inactive; eIF4H FP inh: 12; MLLE-PAM2 inh: 38; APOBEC3A inh: 1; PHOSPHO1 block: -16

What do the screens show for `O=c1cc(CSc2n[nH]c(-c3ccncc3)n2)nc2sccn12`?
APOBEC3G inh: 15; PABP FP inh: inactive; eIF4H FP inh: 63*; MLLE-PAM2 inh: -3; APOBEC3A inh: 26; PHOSPHO1 block: 42

Bioassay records from PubChem BioAssay.
